# Compound activity deposited in PubChem by National Center for Advancing Translational Sciences (NCATS).
# This is a sample that favours compounds with a hit; in the whole collection about 2.4% have one here.
# D2 ag-1: HTS Assay for Allosteric Agonists of the Human D2 Dopamine Receptor: Primary Screen for Agonists. D(2) dopamine receptor (Homo sapiens), P14416. HEK293 T-REx D2 cells, calcium flux agonist mode. 340,000 tested, 0.53% active. activation, % at 2 µM;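 active = activation over 3 SD above normal in the single-dose calcium agonist read, cut at about 30% in these data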; also: 0% is about no effect
# Target sequence (P14416 whole entry, looked up): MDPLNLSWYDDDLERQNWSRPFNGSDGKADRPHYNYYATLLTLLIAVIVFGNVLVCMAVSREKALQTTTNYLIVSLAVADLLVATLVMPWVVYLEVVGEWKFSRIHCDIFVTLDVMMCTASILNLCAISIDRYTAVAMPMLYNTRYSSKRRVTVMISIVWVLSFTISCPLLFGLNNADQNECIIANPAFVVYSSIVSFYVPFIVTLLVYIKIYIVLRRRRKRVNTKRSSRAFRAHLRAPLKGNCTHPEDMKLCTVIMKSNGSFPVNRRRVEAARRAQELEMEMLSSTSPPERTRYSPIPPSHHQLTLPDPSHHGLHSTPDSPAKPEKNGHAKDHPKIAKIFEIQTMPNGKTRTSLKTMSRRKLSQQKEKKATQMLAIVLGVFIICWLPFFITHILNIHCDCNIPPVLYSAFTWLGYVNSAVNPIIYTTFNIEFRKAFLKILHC
#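 HEK293 Trex D2 cells, tetracycline-induced, o/n 30 C 5% CO2; no-wash Ca dye, RT 30–90 min; 10-cycle baseline, 23 nl cpd added, kinetic Ca read 180 s; agonist hits = positive Ca response.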
# D2 PAM-1: Beta-Arrestin HTS for Positive Allosteric Modulators of the Human D2 Dopamine Receptor: Potentiators; D(2) dopamine receptor (Homo sapiens), P14416; DiscoveRx D2 beta-arrestin cells, luminescence, 90 min; 100% = 57 uM dopamine signal; potentiation, % (concentration not given with the values); 360,000 tested, 0.23% active; in the data active = potentiation above about 50%; inconclusive = mostly about 30% to 49%
#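 PathHunter D2 cells, attached overnight at 37 deg C, received compound in DMSO plus dopamine at EC20 (50 nM final) for 90 min at 37 deg C. Beta-arrestin recruitment was read as luminescence after 1 h with detection reagent at ambient temperature.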
# B2AR arrestin: qHTS assay of beta-arrestin-biased ligands of beta2-adrenergic receptor; Beta-2 adrenergic receptor (Homo sapiens), P07550; beta-arrestin recruitment to beta2AR, cell-based reporter; Potency, µM (top dose mostly 46.1 µM), for inactives: at the highest dose activation, hits mostly activators; 330,000 tested, 0.02% active; AID 492947, 2010; active = well fitted activation curve with a large enough effect; inconclusive = small, poorly fitted or top-dose-only effect;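 also: potency is read from the fitted curve at half-maximal effect; 0% = DMSO controls and full agonism = EC100 isoproterenol or metaproterenol; nearly all actives have a fitted effect of over 65% in size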
# D2 PAM-2: HTS Assay for Positive Allosteric Modulators of the Human D2 Dopamine Receptor: Primary Screen for Potentiators; AID 485347, 2010; HEK293 T-REx D2, calcium flux, EC20 dopamine potentiation; potentiation, % at 10 µM; D(2) dopamine receptor (Homo sapiens), P14416; 340,000 tested, 0.34% active;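 active = potentiation over 3 SD above the plate norm, cut at about 30% in these data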; also: 0% is about no effect
#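 Potentiation of an EC20 dopamine calcium response measured kinetically over 180 s, after a preceding 180 s compound-only read flagging agonists. Cells: inducible Hek293 Trex D2 line, 4000/well, cultured overnight at 30 C before dye loading.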
# D2 antag: HTS Assay for Allosteric Antagonists of the Human D2 Dopamine Receptor: Primary Screen for Antagonists | 340,000 tested, 2% active | HEK293 TREx D2 cells, calcium flux, dopamine EC80 | AID 485344, 2010 | inhibition, % at 10 µM; in the data active = inhibition above about 30%; inactive = below that, where a call was filed; also: 0% is about no effect
#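 Calcium mobilization kinetics were recorded at 1 s intervals in tetracycline-induced HEK293 T-REx D2 cells, first for 180 s after compound addition and then 180 s after EC80 dopamine.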
# D2 ag-2: Beta-Arrestin HTS for Positive Allosteric Modulators of the Human D2 Dopamine Receptor: Agonists; AID 624465, 2012; 360,000 tested, 0.084% active; D(2) dopamine receptor (Homo sapiens), P14416; DiscoveRx PathHunter D2 beta-arrestin, luminescence, 90 min; 100% = 57 uM dopamine signal; activation, % (concentration not given with the values); in the data active = activation above about 40%; inconclusive = between about 15% and that limit
#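 DiscoveRx PathHunter D2 beta-arrestin cells (2,100/well) attached overnight, then compound-stimulated 90 min at 37 C in HBSS/10 mM HEPES/0.1% Tween-20 buffer; beta-galactosidase complementation read by luminescence after 1 h at ambient temperature. Dopamine 57 uM final (EC100) as control.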
# Active calls of the source: *; ? = inconclusive; . = not tested or not shown; ! = not confirmed by another sample.
SMILES,D2 ag-1,D2 PAM-1,B2AR arrestin,D2 PAM-2,D2 antag,D2 ag-2
C=CCn1c(CCNC(=O)c2ccccc2F)nnc1SCc1nc2ccccc2c(=O)[nH]1,1,-12,-1%,-5,-5,-3
O=C(O)CSc1cccc2cccnc12,1,-6,13%,-9,4,2
CCC(C(=O)NCCc1ccc(OC)c(OC)c1)n1nc(C)n2c(cc3occc32)c1=O (centres undefined),0,1,0%,-5,33*,-2
CCNC(=O)C1(C)CCN(C(=O)c2ccc(F)cc2Cl)C1 (centres undefined),.,-6,.,.,.,-3
CC(C)(C)C(=O)Nc1c2c(nn1-c1ccccc1)CSC2,-1,-9,0%,-11,-11,-3
Cc1ccccc1CC(=O)NC1CCN(Cc2ccccc2)CC1,0,-24,0%,-37,56*,-1
Cc1ccccc1N(CC(=O)O)S(C)(=O)=O,0,25,0%,31*,13,-4
COc1ccc(N2CCN(C3CCCN(Cc4ccccc4OCCO)C3)CC2)cc1 (centres undefined),-2,1,0%,-4,3,-5
c1ccc(CN(CC2=NCCN2)c2ccccc2)cc1,2,-17,-3%,1,41*!,-6
S=C(NCCc1ccccc1)N1CCc2ccccc2C1,-1,-13,0%,-11,41*,-2
Cc1ccccc1C(=O)NNC(=O)C(C)N1C(=O)c2ccccc2C1=O (centres undefined),0,1,0%,2,4,1
COc1ccccc1C(=O)NC(=O)Nc1ccc(-c2cc(C(F)(F)F)nn2-c2ccccc2)cc1,.,.,.,11,.,.
COc1ccc(CCNC(=O)C2Cc3ccccc3C(=O)O2)cc1 (centres undefined),1,-4,0%,9,8,-1
Cn1c(=O)c2c(ncn2CC(=O)N2CCCc3ccccc32)n(C)c1=O,0,23,-1%,-2,4,-4
CCOC(=O)C1(CCOc2ccccc2)CCN(Cc2ccc(OC)c(O)c2)CC1,2,-4,0%,2,-3,-3
Cc1c(N2C(=O)c3ccc4c5c(ccc(c35)C2=O)CC4)c(=O)n(-c2ccccc2)n1C,0,61*,0%,4,-6,6
CC1=CC2=NC(=O)CC(C)(C(=O)N(CC(=O)NC3CCCC3)c3cc(C)cc(C)c3)N2C=C1 (centres undefined),0,-7,0%,10,60*,1
CN(CC/C=C1/c2ccccc2CSc2ccccc21)CCCO,2,-40,0%,-19,13,-2
COc1ccc([C@@H](NC(=O)OC(C)(C)C)C(=O)OC(C)(C)C)cc1,0,-8,0%,6,11,-4
Cc1c(C(=O)NCc2ccccc2Cl)cccc1-n1cnc2cccnc21,-1,.,.,-3,.,.
CCN(CC)C(=O)N1CCN(Cc2ccc3c(c2)OCO3)CC1,33*,-4,0%,-10,-16,-2
COC(=O)CN1C(c2ccc(Cl)cc2)=Nc2ccc(Cl)cc2C1c1ccccc1 (centres undefined),2,-31,-1%,-16,49*,0
O=C(CNC(=O)c1ccc(Cl)cc1)OCC(=O)c1ccc2c(c1)OCCO2,0,-11,0%,14,41*,-2
CCc1cc2cc3c(cc2nc1SCC(=O)Nc1cc(OC)c(OC)cc1C(=O)O)OCO3,0,.,0%,5,-6,.
COc1ccc(/C=N/NC(=O)C[n+]2ccccc2)c(OC)c1OC,0,-27,0%,-27,35*,-3
